Rows were chosen to be rich in hits. Some 3% of all compounds tested hit in one or more screens of this group.
Her2 expr inh: Her2 kinase expression inhibition; P04626; SKBR-3 HER2 protein level, AlphaScreen, 18-24 h; hits give low values; HER2 level % of control, % at 10 µM; actives 0.69% (n = 65,000); AID 645;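 active = HER2 level under 5% of the carrier-only control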;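 note: lower value means stronger loss of Her2 protein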
5HT1E ag: activates the human 5-HT1E serotonin receptor; CHO 5-HT1E Ga15 NFAT-bla reporter, FRET; 0% DMSO wells, 100% control agonist wells; activation, % at 6 µM; actives 0.69% (n = 65,000);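 active = activation above a set limit, the screen-wide mean activation plus 3 SD, cut at about 8.5% in these data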
5-HT1A blocker: antagonists of human 5-HT1a serotonin receptor. P08908. CHO 5-HT1a Ga15 NFAT-bla reporter, antagonist mode. inhibition, % at 10 µM. actives 0.68% (n = 62,000);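 active = inhibition above the mean of all tested compounds plus 3 SD, cut at about 43% in these data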;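 note: receptor stimulated by 5-CT agonist at 100 nM near EC80; beta-lactamase reporter measured by ratiometric fluorescence of a cleavable substrate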
5HT1a ag: activates the human 5-HT1a serotonin receptor; P08908; CHO 5-HT1a Ga15 NFAT-bla reporter, FRET ratio; 0% basal, 100% maximal reference agonist; activation, % at 10 µM; actives 0.56% (n = 65,000); AID 567;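 active = activation above the screen-wide mean activation plus 3 SD, cut at about 19% in these data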
5HT1E antag: antagonists of human 5-HT1E serotonin receptor; P28566; CHO 5-HT1E Ga15 NFAT-bla reporter, FRET, antagonist; inhibition, % at 6 µM; actives 0.99% (n = 65,000);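 active = inhibition above a set limit, the mean inhibition across every tested compound plus 3 SD, cut at about 29% in these data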;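 note: signal is the 460 over 535 nm emission ratio of beta-lactamase substrate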
Of the large screens only hits and unclear results are named; the others gave an inactive call.

O=C(CCCCCn1c(=S)[nH]c2cc3c(cc2c1=O)OCO3)N1CCN(Cc2ccccc2)CC1	none
CCCCn1c(=N)n(CC(O)COc2ccccc2)c2ccccc21 (configuration not stated)	5-HT1A blocker 54
O=C(Nc1ccc2c(c1)OC1(CCCC1)O2)C1CC1	none
COc1ccc(Cl)cc1C(=O)Nc1nnn(C)n1	none
O=C(CSc1cccc2cccnc12)N1CCCC1	5HT1E antag 41.6
CCOC(=O)c1c(NC(=O)c2nn(CC)cc2Br)c(C#N)cn1-c1ccccc1	5HT1E antag 40
COc1ccc2c(c1)sc1nc(-c3ccccc3)cn12	5-HT1A blocker 65, 5HT1E antag 75
CC(C)C(NS(=O)(=O)c1cccs1)C(=O)N1CCc2ccccc2C1 (configuration not stated)	none
CCOc1cc(N2CCOCC2)c(OCC)cc1NC(=O)c1cc(-c2ccco2)nc2ccccc12	5HT1E antag 50
CCOC(=O)c1c(C)oc2c1c(C(c1ccncc1)N1CCOCC1)c(O)c1ccccc12 (configuration not stated)	Her2 expr inh -12
c1ccc(CNC2=NCCCCC2)cc1	5HT1E ag 12.8
COc1ccccc1OCCn1c(C(C)O)nc2ccccc21 (configuration not stated)	none
CC(C)CC(c1nnnn1CC1CCCO1)N1CCN(c2nc3ccccc3s2)CC1 (configuration not stated)	none
CCn1c2ccccc2c2cc(/C=N/n3cnnc3)ccc21	none
CCCn1c(NC(=O)c2ccc(C)cc2)nc2ccccc21	none
CCOC(=O)CS(=O)(=O)c1nc(-c2ccccc2)cc(C(F)(F)F)n1	Her2 expr inh -27.2, 5-HT1A blocker 104.8, 5HT1E antag 107.8
COc1cccc(-c2nn(C)c3sc(C(=O)NCc4ccccn4)cc23)c1	5HT1E antag 42
CCn1c2ccccc2c2nnc(SCN3C(=O)c4ccccc4C3=O)nc21	5HT1E antag 38.5
COc1cc2c(C#N)c(N3CCN(c4ccccc4OC)CC3)nc(N)c2c(N)n1	Her2 expr inh -4.0
COc1ccccc1-c1ccc(=O)n(CC(=O)NC(C)(C)C)n1	none
CCCOC(=O)c1ccc(Oc2cn[nH]c2-c2ccc(OC)cc2O)cc1	5-HT1A blocker 46
C=CCn1c(SCc2nc(N)nc(N3CCCCC3)n2)nnc1-c1ccco1	none
O=C(NCC(c1cccs1)N1CCOCC1)c1ccc(Cl)s1 (configuration not stated)	none
N#CCSc1nc2cc(C(=O)N3CCC(C(N)=O)CC3)ccc2c2nc3ccccc3n12	Her2 expr inh -1.2, 5HT1E antag 53
COc1ccc(OC)c(C2C(C(=O)c3ccco3)=C(O)C(=O)N2CCCN2CCOCC2)c1 (configuration not stated)	none (no result: 5-HT1A blocker)
Cc1cc(C(=O)CSc2nnc(C3COc4ccccc4O3)n2C)c(C)n1-c1ccc(F)cc1 (configuration not stated)	5HT1E antag 30
CCOC(=O)c1[nH]c(C)c(/C=N/O)c1C	5HT1E ag 9.8
Fc1ccc(-c2cc(C(F)(F)F)nc(N3CCCCC3)n2)cc1	none
CCOC(=O)CS(=O)(=O)c1nc(-c2ccc(F)cc2)cc(C(F)(F)F)n1	Her2 expr inh -17.6, 5-HT1A blocker 102.5, 5HT1E antag 81.8
CC(C)CC(OC(=O)c1ccco1)C(=O)NC1CCCCC1 (configuration not stated)	none
COc1ccc(N2CCN(/C(=N\S(=O)(=O)c3ccccc3)Nc3nc(C)cc(C)n3)CC2)cc1	none
Cn1c2ccccc2c2nnc(SCN3C(=O)c4ccccc4C3=O)nc21	none
CCCn1nc(NS(=O)(=O)c2ccccc2)c2cc3ccccc3nc21	5HT1a ag 24
O=C(NCc1ccco1)c1ccc2c(=O)n(Cc3ccco3)c(SCC(=O)N3CCCC3)nc2c1	none
CCCSc1ccc2nc(NC(=O)OC)[nH]c2c1	5HT1E antag 42 (no result: 5-HT1A blocker)
Cn1c(=O)c2c(nc(Oc3ccc4c(c3)OCO4)n2Cc2ccc(F)cc2)n(C)c1=O	none (no result: 5-HT1A blocker)
COc1ccc(C2CC(=O)N3C(=C2C#N)SCC3(O)c2ccccc2)cc1 (configuration not stated)	none
CSc1ccc(C2C(C#N)=C(N)N(c3ccccc3)C3=C2C(=O)CCC3)cc1 (configuration not stated)	5-HT1A blocker 43
COc1nc(-c2ccccc2)cc(C(F)(F)F)n1	none
CCN(CC)CCCN1C(=O)C(=O)/C(=C(/O)c2ccc3c(c2)OCO3)C1c1ccccn1 (configuration not stated)	none
O=c1c2ccccc2oc2ncccc12	none
CCOc1ccc(C2=Nn3c(nnc3-c3ccccc3OC)SC2)cc1	5HT1E antag 75 (no result: 5-HT1A blocker)
CCOC(=O)C1=C(C)NC(=O)NC1c1ccc(OCC(=O)OC)c(OC)c1 (configuration not stated)	none
O=C(Oc1ccc2c(c1)OCO2)c1cc2c(s1)CCC2	Her2 expr inh -7.5
NC(=O)c1cc2ccc(O)cc2oc1=Nc1ccccc1	5HT1E ag 50, 5HT1a ag 99
COc1ccc(OC)c(NC(=O)Cn2cc(C#N)c3cc(Br)ccc32)c1	none
O=C(Cn1c(SCC(=O)NC2CCCC2)nnc1-c1ccncc1)Nc1ccc2c(c1)OCO2	none
O=C(Nc1ccccc1)N(O)c1ccc(Cl)cc1	none
COc1ccc2nc3oc(C(=O)N4CCCCC4)cc3cc2c1	none
CCCn1c2ccccc2c2nc3ccccc3nc21	none
COc1ccccc1-c1nnc2n1N=C(c1ccc(O)c(O)c1)CS2	5HT1E antag 66 (no result: 5-HT1A blocker)
CC(=O)Nc1ccc(S(=O)(=O)/N=C2\SCCN2S(=O)(=O)c2ccc(NC(C)=O)cc2)cc1	5HT1a ag 73
O=C(CCc1nc(-c2ccccc2F)no1)NCCc1ccccc1Cl	5HT1E ag 15
Cc1cc(N2C(=O)CC(N3CCN(C(c4ccccc4)c4ccccc4)CC3)C2=O)no1 (configuration not stated)	none
Cc1sc2ncn(CC(=O)OC(C)C(=O)NC(C)(C)C)c(=O)c2c1C (configuration not stated)	5HT1a ag 98
CC1CCOC2(O1)C(=O)N(CN1CCN(c3ccccc3F)CC1)c1ccccc12 (configuration not stated)	5HT1E ag 14
CCOC(=O)c1[nH]c(C)c(C)c1C	none
CCCCC(=O)Nc1cccc(NC(=O)CC)c1	none
CC1=CC(C)(C)Nc2ccc(OC(=O)c3ccco3)cc21	Her2 expr inh -20, 5HT1a ag 25, 5HT1E antag 51
Cc1ccc(OCCn2c(C)c(/C=N/n3cnnc3)c3ccccc32)cc1	5HT1E antag 44
O=C(c1ccco1)N1CCN(C(=O)c2cc(-c3ccccn3)nc3ccc(Cl)cc23)CC1	none
CCc1ccccc1NC1c2ccccc2C(=O)N1Cc1ccco1 (configuration not stated)	none
